From PubChem BioAssay
The sample as a whole holds a higher share of hits than the screen did.
ST2 inh: IL1RL1 inhibition. inhibition, % for hits at 17 µM. 78,000 compounds, 2.3% hits. Q01638. AlphaLISA ST2-Fc/biotin-IL-33 interaction, 1 h; in the data active means inhibition above about 30%
Target sequence (Q01638 whole entry, looked up): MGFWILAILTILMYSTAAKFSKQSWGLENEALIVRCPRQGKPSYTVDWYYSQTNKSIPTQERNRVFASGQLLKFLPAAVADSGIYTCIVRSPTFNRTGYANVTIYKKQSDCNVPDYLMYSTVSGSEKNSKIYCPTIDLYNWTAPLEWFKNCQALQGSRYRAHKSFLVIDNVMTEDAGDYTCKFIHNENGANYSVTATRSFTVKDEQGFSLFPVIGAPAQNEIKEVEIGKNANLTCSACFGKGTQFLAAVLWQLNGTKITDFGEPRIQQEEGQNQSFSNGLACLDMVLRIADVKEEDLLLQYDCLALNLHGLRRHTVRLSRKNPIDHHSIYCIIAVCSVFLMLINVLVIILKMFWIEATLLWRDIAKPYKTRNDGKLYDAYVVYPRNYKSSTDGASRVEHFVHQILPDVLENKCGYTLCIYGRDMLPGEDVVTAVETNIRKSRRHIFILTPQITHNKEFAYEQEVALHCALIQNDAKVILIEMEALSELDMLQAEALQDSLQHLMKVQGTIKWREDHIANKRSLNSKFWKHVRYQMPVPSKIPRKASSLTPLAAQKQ
Active calls of the source: *; i = inactive.

SMILES	ST2 inh
COc1ccc(CN2C(=O)N(C)C3(CCN(Cc4ccc(C#CC(C)(C)O)cc4)CC3)C2=O)cc1	i
Cc1ccc(NC(=O)c2cccc(S(=O)(=O)N3CCCCC3)c2)cc1	i
O=C(Nc1ccc2oc(-c3ccncc3)nc2c1)c1ccc(-c2ccccc2)o1	41%*
O=C(O)c1cn(-c2ccc(Cl)cc2)c(=O)c2ccccc12	i
COc1ccc(NC(=S)N[C@H]2C[C@H]3C(=O)NC[C@@H](CCC(=O)NC4CC4)N3C2)cc1	i
CCOC(=O)Cn1c(=O)n(-c2ccc(F)cc2)c2nc(-c3ccc(C(C)C)cc3)nc(C(N)=O)c21	i
O=C(COc1ccccc1)OCC(=O)N1c2ccccc2Sc2ccccc21	i
CN1CC2(CCCN(Cc3ccc(F)c(C(F)(F)F)c3)C2)OC1=O (stereo not drawn)	i
O=C(CN1C(=O)/C(=C\c2ccc(Cl)cc2)Sc2ccccc21)NCc1ccccn1	42%*
COc1ccc(Cc2noc(-c3ccccc3C)n2)cc1	i
COc1ccccc1CCN1CCCC(CN(C)C(=O)NCc2ccccc2)C1 (stereo not drawn)	i
Oc1oc(-c2ccc(Br)cc2)nc1C=Nc1ccc(Br)cn1	i
COC(=O)c1cc(C[C@H]2CNCC[C@H]2CC(=O)O)no1	77%*
COc1ccc(C2C3=C(CCCC3=O)Nc3nc(SCc4ccc(Cl)cc4)nn32)cc1 (stereo not drawn)	i
CC(C)c1cc(C(=O)Nc2ccc(F)c(Cl)c2)no1	i
CN(C)c1ccc(CN2CC[C@H](c3nc4ccccc4[nH]3)C2)cc1	i
O=C(CN1C(=O)/C(=C\c2ccc(Cl)cc2)Sc2ccccc21)NCCN1CCCC1	33%*
COc1ccc(C(CC(=O)NC2CCCCC2)c2ccccc2)cc1 (stereo not drawn)	i
C=C1c2cc(OCC)ccc2NC(=O)N1c1ccccc1	i
Cc1cc(Br)cc2c1N(C)C(=O)/C2=C1\SC(=Nc2ccc(F)cc2)NC1=O	33%*
COC(=O)[C@@H]1C[C@@H](NC(=O)c2cnc(-c3cccnc3)nc2)CN1C	i
Cc1nccn1S(=O)(=O)/C=C/c1ccc([N+](=O)[O-])cc1	i
O=C(CSc1nnnn1-c1ccc(Cl)cc1)Nc1ccccc1C(F)(F)F	i
COc1ccc([N+](=O)[O-])cc1NC(=O)C(Cl)(Cl)Cl	i
COc1ccccc1CN1CCCCCC1	i
SMILES	ST2 inh
COc1ccc(CN[C@H]2C[C@H]3C(=O)NC[C@@H](CCC(=O)N4CCN(c5ccccc5)CC4)N3C2)cc1	57%*
COc1cc(C2C(C(=O)OC(C)C)=C(C)N=C3SCCC(=O)N32)ccc1OCCC(C)C (stereo not drawn)	i
CCOc1ccc(N=c2scc(-c3ccc(C)cc3)n2C)cc1	43%*
Cc1nc(C)c(CN2CCCCC2C(=O)Nc2ccc(Oc3ccccc3)nc2)nc1C (stereo not drawn)	i
CC(=O)Nc1ccc(S(=O)(=O)Nc2nc3ccccc3nc2Nc2cccc(O)c2)cc1	i
Cn1c(=O)c2c(nc(NCCO)n2Cc2ccccc2F)n(C)c1=O	i
COc1cc(/C=C2/SC(=Nc3ccccc3)NC2=O)ccc1OCC#N	32%*
CCOc1ccc(C2=C/C(=C\c3cccs3)C(=O)O2)cc1	31%*
Cc1ccc(Nc2cc(C)nc(N3CCN(S(=O)(=O)c4ccc(C)cc4)CC3)n2)cc1	i
CC(=O)N[C@H]1[C@H](O[C@H]2CC[C@@]3(C)C(CC[C@]4(C)C3CC=C3C5CC(C)(C)CC[C@]5(C(=O)O)C(O)C[C@]34C)C2(C)C)O[C@H](CO[C@@H]2O[C@H](C)[C@H](O)[C@H](O)[C@H]2O[C@@H]2OC[C@@H](O)[C@H](O)[C@H]2O)[C@@H](O)[C@@H]1O (stereo partly drawn)	i
Cc1ccc(-c2nc(-c3ccncc3)no2)cc1C	i
CCOC(=O)c1cc(C#N)c(SCC)[nH]c1=O	i
CN(C)c1ccc(C(C2=C(O)CC(C)(C)CC2=O)C2C(=O)CC(C)(C)CC2=O)cc1 (stereo not drawn)	i
O=C(Nc1ccccc1C(=O)O)c1ccc(S(=O)(=O)N2CCCCC2)cc1	i
COc1ccc(S(=O)(=O)N2CCC(C(=O)Nc3ccccc3Br)CC2)cc1	i
CCOC=NC1=C(C#N)C(c2ccc(Cl)cc2)C2=C(CC(C)(C)CC2=O)O1 (stereo not drawn)	79%*
CC1=NN(c2ccc(Cl)c(Cl)c2)C(=O)/C1=C/c1ccccc1	i
CCSC1=C(C#N)C(c2cccc(Cl)c2Cl)CC(=O)N1 (stereo not drawn)	i
COc1ccccc1CNC(=O)C[C@@H]1CCNC[C@@H]1Cc1cc(-c2ccccc2)on1	i
CCOc1ccc(-c2csc(=Nc3ccccc3)n2CCN2CCOCC2)cc1	i
CCn1c2ccccc2c2cc(CN3CCCN(C)CC3)ccc21	i
CC(C)c1cc(C(=O)N(C)Cc2nccn2Cc2ccccc2)no1	i
CCOc1ccc(NC(=O)CC(C)c2ccccc2)cc1 (stereo not drawn)	i
COc1ccc(C(=O)NC[C@H]2O[C@@H](CO)[C@@H](O)[C@H]2N2CCN(c3ccc(F)cc3)CC2)cc1	i
Cc1cc(NCCO)n2c(nc3ccccc32)c1C#N	i
